# Screening results as filed in PubChem.
# Mm-Cpn inhibitor: blocks the Methanococcus maripaludis chaperonin Mm-Cpn | Potency, µM (doses to about 76.9 µM), actives largely listed as inhibitors | purified Mm-Cpn ATPase, ADP Transcreener TR-FRET | 0.031% of 330,000 active | AID 504842; note: nearly all actives have a fitted effect of over 80% in size
#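 Purified archaeal Mm-CPN (25nM final) preincubated 10 min at 37degC with compound, then 10uM ATP for 30 min at 37degC; ADP measured by HTRF Transcreener TR-FRET; buffer 30 mM TRIS pH 7.4, 100mM KCl, 5mM MgCl2, 1mM DTT.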
# GLP-1R inv ag: GLP-1 receptor (human) inverse agonism | HEK293 GLP-1R CRE-luciferase, luminescence, 24 h; GLP-1R form is constitutively active | P43220 | 1.6% of 410,000 active | Potency, µM (highest dose often 38.3 µM), usual class: inhibitors | AID 624417; note: nearly all actives have a fitted effect of over 55% in size
# Target sequence (P43220 whole entry, looked up): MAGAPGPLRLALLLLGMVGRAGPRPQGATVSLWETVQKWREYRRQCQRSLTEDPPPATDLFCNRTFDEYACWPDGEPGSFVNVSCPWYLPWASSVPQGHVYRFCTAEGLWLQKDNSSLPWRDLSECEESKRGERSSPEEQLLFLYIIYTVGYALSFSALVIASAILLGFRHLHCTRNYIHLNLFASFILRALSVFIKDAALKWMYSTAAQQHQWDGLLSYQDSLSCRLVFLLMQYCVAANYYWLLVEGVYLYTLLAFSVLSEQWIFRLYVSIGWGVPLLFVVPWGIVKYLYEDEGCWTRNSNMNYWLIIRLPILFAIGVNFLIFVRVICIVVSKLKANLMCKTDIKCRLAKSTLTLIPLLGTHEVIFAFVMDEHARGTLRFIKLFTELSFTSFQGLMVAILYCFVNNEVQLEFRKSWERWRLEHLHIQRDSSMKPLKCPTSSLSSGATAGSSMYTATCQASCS
#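 Readout was luciferase luminescence, measured 12 min after detection reagent at room temperature. Beforehand, GLP-1R reporter HEK293 cells had sat 12 h, then received compounds for 24 hr at 37 deg C.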
# GLP1R ag: activates the human GLP-1 receptor; P43220; HEK293 GLP-1R CRE-luciferase, luminescence, 4-6 h; cells express a hypersensitive GLP-1R form; Potency, µM (doses to about 45.6 µM), usual class: activators; 0.007% of 380,000 active; AID 624172
# HEK293 tox: cytotoxic in the GLP-1 receptor inverse agonist counter-screen. HEK293 cAMP-luciferase reporter cells, luminescence, 24 h. Potency, µM (titrated, usually from 38.3 µM), actives largely listed as inhibitors. AID 624418. 0.13% of 410,000 active;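 note: loss of luciferase light is scored as toxicity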
#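 MLSMR compounds, 24 hr on cells at 37 deg C/5% CO2; luminescence after luciferase reagent (12 min RT). Inhibition counted as the undesired cytotoxic outcome.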
# uPA surface inh: blocks generation of uPA at the cell surface. Potency, µM (top dose mostly 38.3 µM), most hits filed as inhibitors. 0.31% of 330,000 active. cell surface uPA generation assay, qHTS; active = well fitted inhibition curve with a large enough effect; inconclusive = small, poorly fitted or top-dose-only effect; inactive = no such curve, though single readings can be large or run the other way; tested in mouse RAW 264.7 cells; note: nearly all actives have a fitted effect of over 55% in size
# CCT modulator: cytosolic chaperonin activity modulation. purified chaperonin ATPase assay, HTRF ADP detection, 30 min. activity change, % (concentration not given with the values), hits read low. 0.3% of 360,000 active. AID 651819; in the data active = activity change below about -30%
#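 Enzyme 40 or 20 nM (batch-dependent) in Tris pH 7.4/KCl/MgCl2/DTT; cpd 76 uM single point; ATP 10 uM; 30 min 37 °C; Transcreener ADP HTRF detection, 30 min RT; ratio 665/615.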
# A number is an active result; - = inactive; ? = inconclusive; . = not tested or not shown. Sampled rows, rich in hits. Any-hit rate of the full collection: about 2.2%. Unless noted, calls come from the whole dose curve; as a rule, active = well fitted curve in the direction sought with a large enough effect; inconclusive = small, poorly fitted or top-dose-only effect, or another doubt; inactive = no such curve, though single readings can be large; an effect the other way counts as inactive or inconclusive.
SMILES,Mm-Cpn inhibitor,GLP-1R inv ag,GLP1R ag,HEK293 tox,uPA surface inh,CCT modulator
CCn1c2ccccc2c2cc(CN3CCN(Cc4ccc(OC)c(OC)c4)CC3)ccc21,.,?,.,-,.,.
CC(C)(C)C(=O)Nc1ccc2nc(SCC(=O)N3CCc4ccccc43)sc2c1,.,?,.,-,.,.
O=C(CSCc1ccc(Cl)cc1)N/N=C/c1ccc(OCC(=O)Nc2ccccc2)cc1,-,?,-,?,-,-53.4
CCCC1([C@H](O)C/C=C/[C@H]2[C@H](O)CC(=O)[C@@H]2CCCCCCC(=O)OC)CCC1,.,.,-,.,.,.
Cc1c(-c2nsc(NC(=O)c3ccccc3)n2)nnn1-c1ccc(C(F)(F)F)c(Cl)c1,.,-,-,-,.,.
O=C(CSc1nnc(Nc2ccccc2F)s1)Nc1cccc(S(=O)(=O)N2CCCCC2)c1,-,10µM,-,-,-,-
CCN(CCCNC(=O)CCc1nc(-c2ccc(C)cc2)no1)c1cccc(C)c1,-,10µM,-,-,-,-
COc1ccc(C(CNC(=O)c2oc3c(Cl)cccc3c2C)N2CCCC2)cc1 (centres undefined),-,10µM,-,?,-,-
O=C(Cn1cnc([N+](=O)[O-])c1)Nc1cc(Oc2ccc(Cl)cc2Cl)cc([N+](=O)[O-])c1,-,5.6µM,-,?,-,-
COc1ccc(CNc2oc(COc3ccccc3)nc2C#N)cc1,-,10µM,-,-,-,-
COc1cc(C2Oc3ccccc3C=C2[N+](=O)[O-])cc(OC)c1OC (centres undefined),-,11µM,-,-,?,-
O=C(NC(NC(=S)Nc1ccc(Cl)cc1)C(Cl)(Cl)Cl)c1ccco1 (centres undefined),-,3.55µM,-,?,-,-
COc1ccc(-c2cc3nc(C)cc(N)n3n2)cc1,-,7.9µM,-,-,-,-
O=S(Cc1cc(Oc2ccccc2)nc(-c2ccccc2)n1)c1ccccc1 (centres undefined),-,10µM,-,-,-,-
Cc1cccc(NC(=O)Cn2cc(C(=O)C3CCCCC3)c3ccccc32)c1,.,-,.,-,.,.
CN(C)S(=O)(=O)c1ccc(C(=O)Nc2nnc(SCC(=O)NCC3CCCO3)s2)cc1 (centres undefined),-,-,-,-,7.94µM,-
Cc1ccc(-n2c(CCC(=O)O)ccc2-c2cccs2)cc1Cl,.,-,.,-,.,.
CCc1nc2ccccc2n1CCCCOc1ccc(C)cc1,.,10µM,.,-,.,.
O=[N+]([O-])c1cc(C(F)(F)F)ccc1NCCc1c[nH]c2ccc(O)cc12,-,-,-,-,-,-
Cc1cc(C)c2nc(NNC(=O)c3ccc(S(=O)(=O)N4CCCC(C)C4)cc3)sc2c1 (centres undefined),-,?,-,-,5.62µM,-
CCOC(=O)c1c(NC(=O)CNC2CCCCC2)sc(C)c1C,-,4µM,-,-,-,-
O=C(Nc1cccc([N+](=O)[O-])c1)NC1CCCCCCC1,-,10µM,-,-,-,-
COc1ccc(NC(=O)C2C(c3ccccc3)C2(Cl)Cl)cc1 (centres undefined),-,10µM,-,-,?,-
CC1Sc2ccc(S(=O)(=O)N3CCC(C(=O)N(C)Cc4ccco4)CC3)cc2NC1=O (centres undefined),-,-,-,-,-,-
CCOC(=O)C1Nc2ccccc2C2c3ccccc3CC12 (centres undefined),.,-,-,-,?,-
SMILES,Mm-Cpn inhibitor,GLP-1R inv ag,GLP1R ag,HEK293 tox,uPA surface inh,CCT modulator
O=C(c1cc(-c2ccccc2)nc2ccccc12)N1N=C(C(F)F)CC1(O)C(F)F (centres undefined),-,-,-,-,.,-
COc1cccc(NC(=O)CCN2CCN(CCO)CC2)c1,.,-,.,-,.,.
CCOC(=O)c1cc(S(=O)(=O)Nc2ccc(OC)c(Cl)c2)[nH]n1,.,-,-,-,.,.
Nc1nc(N)c2cc(Sc3ccc4ccccc4c3)ccc2n1,-,10µM,-,?,2µM,-
CN1C[C@@H]2C(c3ccccc3)C3(c4ccc(C#N)cc4)CC2(C3)[C@H]1c1ccccc1 (some centres undefined),-,-,-,-,-,-
Cc1ccc(NC(=O)c2ccc(OCC3CCCO3)cc2)nc1 (centres undefined),-,?,-,-,-,-
Cc1ccccc1OCC(=O)Nc1ccc(N2CCN(C)CC2)c(Cl)c1,?,4.47µM,-,-,-,-
C=CC(C)(C)c1c2occc2c(O)c2ccc(=O)oc12,-,-,-,-,-,-
O=C(c1ccc(Cl)c(S(=O)(=O)N2CCc3ccccc32)c1)N1CCN(c2ccccc2O)CC1,-,?,-,-,-,-
O=C(COc1ccc(Cl)cc1)NNC(=S)NCc1ccccc1,-,-,-,-,-,-
COc1ccc(OC)c(CC(=O)NC(c2ccccc2)c2ccccc2)c1,-,-,-,-,-,-
Fc1cccc(NC(=S)NCc2ccccc2Cl)c1,-,10µM,-,-,-,-
CC(CCc1ccccc1)NC(=O)Cc1ccc([N+](=O)[O-])cc1 (centres undefined),-,-,-,-,-,-
Cc1nc(NC(=O)CCl)sc1C(=O)N(C)C,-,-,-,-,10µM,-
CCOc1ccc(NC(=O)CCn2c(=O)c3cccn3c3cccnc32)cc1,.,-,.,-,.,.
CCN1C(=O)N[C@@H](c2cccc(F)c2)C(C(=O)OC)=C1C,.,-,-,-,-,-39.6
O=C(CSc1nnc(NC(=O)c2cccc(F)c2)s1)NCC1CCCO1 (centres undefined),-,-,-,-,?,-
C[C@@H]1Cn2cnc(C(=O)NCC(=O)OC(C)(C)C)c2C(=O)N1,.,-,-,-,.,-
COC(=O)c1ccc(Cn2c(O)c(N=NC(N)=S)c3ccccc32)o1,-,10µM,-,?,-,-
CC(=O)c1ccc(NC(=S)NC(NC(=O)c2ccco2)C(Cl)(Cl)Cl)cc1 (centres undefined),-,5.01µM,-,-,-,-
CCc1cccc(CC)c1NC(=S)NCCc1c(C)[nH]c2ccccc12,-,10µM,-,?,-,-
O=C(c1ccccc1Cl)N1CCN(Cc2ccc3c(c2)OCO3)CC1,-,?,-,-,?,-
Cc1ccc(CC(C)(O)CC(C)(O)Cc2ccc(C)cc2)cc1 (centres undefined),.,10µM,-,-,.,-
O=C(NNc1ccc(F)cc1F)C1CCC1,-,?,-,?,-,-
CSc1nsc(SC)c1C(=O)Nc1ccc(C(C)(C)C)cc1,-,?,-,-,-,-
COc1ccc(-n2c(NNC(C)=O)nc3sc4c(c3c2=O)CCCC4)cc1,-,-,-,-,7.94µM,-
